# PubChem BioAssay (NCI)
# This is part of a sample that, as a whole, favours compounds with a hit. Of some 83,000 tested, about 20% had one in any assay.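 Single-concentration screen, 48 h exposure, 96-well plates. Endpoint: percent growth. Below 10 = active.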 Values without a mark were called inactive. The source made the active and inactive calls.
# Tested on: SK-OV-3 ovarian
# Test: NCI-60 one-dose screen, 48 h (100 = growth as untreated, 0 = no growth, -100 = all killed)
# Conditions: 10 µM unless noted
row,Structure (SMILES),growth
1,COc1cc(OC)c(S(N)(=O)=O)cc1C(C)=O,109%
2,COc1cccc2c1CN(C(=O)c1ccc(O)c(C(=O)N3Cc4ccc(OCCC[P+](c5ccccc5)(c5ccccc5)c5ccccc5)cc4C3)c1)C2,112%
3,C=CCn1c(SCC(=O)Nc2ccc(C(=O)/C=C/c3cccc([N+](=O)[O-])c3)cc2)nnc1-c1c[nH]c2ccccc12,106%
4,CNC(=O)c1c(NC(=O)c2cccc(C(F)(F)F)c2F)sc2c1CCC(=O)C2,4.35% (active)
5,COc1ccc(C2c3sc4c(C)cccc4c3Oc3nc(CC(=O)Nc4ccccc4)[nH]c(=O)c32)cc1 (stereo not drawn),85.8%
6,COCCNc1ccc2ncc(C#Cc3cncc(C(=O)Nc4ccc(CN5CCN(C)CC5)c(C(F)(F)F)c4)c3)n2n1,-63% (active)
7,CCN1CCN(C(=O)[C@]23CCC(C)(C)C[C@H]2C2=CC[C@@H]4[C@@]5(C)Cc6c([nH]c7ccccc67)C(C)(C)[C@@H]5CC[C@@]4(C)[C@]2(C)CC3)CC1,106%
8,CN1CCN(Cc2ccc(NC(=O)c3cncc(C#Cc4cnn5cccnc45)c3)cc2C(F)(F)F)CC1,28.3%
9,N#Cc1cccc(/C(N)=N/C(N)=N/c2nc3ccccc3s2)c1,41.6%
10,NS(=O)(=O)c1ccc(Nc2nc(N/N=C/c3c[nH]c4ccccc34)nc(Nc3ccccc3)n2)cc1,90.8%
11,N#C/C(=C\c1ccc(-c2ccc(Cl)cc2Cl)o1)c1ccc(F)cc1,81.9%
12,O=C1/C(=C/C=C/c2ccco2)SC(=S)N1C1CCCCC1,104%
13,O=C(Nc1cccc(Cl)c1)Nc1nc2ccc([N+](=O)[O-])cc2o1,12.9%
14,COc1cccc(C(=O)Nc2cccc(C#Cc3cccc4[nH]nc(N)c34)c2)c1,86.7%
15,COc1cc(OC)c(S(N)(=O)=O)cc1C(=O)/C=C/c1ccc(Cl)cc1,33.6%
16,COc1cc2nc(Cl)nc(Nc3cccc(C4=Nc5c(N)nc(N)nc5NC(c5ccc(Br)cc5)C4)c3)c2cc1OC (stereo not drawn),125%
17,CC1=N[C@@H]2CN(C(=O)OC(C)(C)C)C[C@@H]2n2c1cc1ccccc1c2=O,92.5%

row,Structure (SMILES),growth
1,O=S(=O)(NCCNc1nccc(-n2cnc3ccccc32)n1)c1ccc(Br)cc1,99.9%
2,Cc1cc(-c2ccc(Cl)cc2)n(Cc2nnc(SCC(=O)Nc3ccc(S(N)(=O)=O)cc3)n2C2CCCCC2)n1,106%
3,COc1cc(OC)cc(C(=O)Nc2sc3c(c2C(N)=O)CCC(=O)C3)c1,106%
4,COc1cccc2cc(-c3cc4ccccc4[nH]3)/c(=N\NC(=O)c3ccc(Cl)cc3)oc12,39.5%
5,CC(C)(C)c1ccc(CC(=O)Nc2sc3c(c2C(N)=O)CCC(=O)C3)cc1,9.81% (active)
6,c1cn2c(ccc3nc(-c4cn[nH]c4)c4c(c32)CCCC4)n1,-10.1% (active)
7,Clc1nc2ccccc2nc1-c1nnc(C2CCCCC2)o1,102%
8,CCCn1cnc2c(c1=N)C(c1ccc(F)cc1)c1sc3c(CC)cccc3c1O2 (stereo not drawn),40.3%
9,COc1ccc(-n2c(/C=C3\C(=O)Nc4ccccc43)ccc2CO)cc1,105%
10,N#Cc1ccccc1Cn1c2nc(=N)c3ccccc3c-2nc2ccccc21,79.2%
11,COc1cc2nc(Cl)nc(Nc3cccc(C4=Nc5c(N)nc(N)nc5NC(c5ccc(F)cc5)C4)c3)c2cc1OC (stereo not drawn),117%
12,CCn1c2ccccc2c2cc(-n3nncc3-c3ccccc3)ccc21,42.4%
13,CCCn1cnc2c(c1=N)C(c1ccc(Cl)cc1)c1sc3c(CC)cccc3c1O2 (stereo not drawn),29.7%
14,Cc1ccc(C2=Nn3c(nnc3-c3ccccc3)SC2)cc1,24.7%
15,Cc1ccc2sc3c(c2c1)OC(N)=C(C#N)C3c1ccc(Cl)cc1 (stereo not drawn),85.7%
16,Cc1ccc(NC(=O)N[C@@H](Cc2cc(F)cc(F)c2)C(=O)NC2C(=O)N3C[C@H](O)C[C@H]3C(=O)N3CCCC[C@H]3C(=O)N[C@@H](CO)C(=O)N3C[C@H](C)C[C@H]3C(=O)O[C@H]2C)c(F)c1 (stereo partly drawn),33.7%
